Screens deposited in PubChem by several laboratories.
Gli-Sufu block = blocks Gli-Sufu signaling in a luciferase reporter | Sufu-KO-LIGHT fibroblasts, Gli luciferase reporter luminescence | inhibition, % at 5 µM | 340,000 tested, 0.74% active | AID 588413;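 active means inhibition above about 55%, limit read from the data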;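 further: 0% = DMSO-treated cells and 100% = wells with medium but no cells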
Shn3 inh set2 = reduces Shn3 3'UTR luciferase signal in osteoblasts; Clone20 osteoblast Shn3 3'UTR firefly luciferase, 24 h; 360,000 tested, 0.52% active; inhibition, % at 12.5 µM;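 active means mean inhibition of at least 75% with every replicate also reaching 75%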;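 further: 0% = median of neutral control wells and 100% = pilot-screen positive control compound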
SRC1 inh = inhibits human SRC1 coactivator; HEK293 GAL4-SRC1 luciferase reporter, luminescence; inhibition, % at 3.6 µM; 360,000 tested, 0.12% active;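 active means inhibition above the campaign mean plus 3 SD, with each screening campaign given its own cutoff, cut at about 60% in these data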;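 further: 0% = DMSO treated cells and 100% = gossypol at 36 µM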
SRC2 inh = inhibits human steroid receptor coactivator 2; HEK293 GAL4-SRC2 luciferase reporter, luminescence; inhibition, % at 9 µM; 370,000 tested, 0.17% active; AID 651957;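 active means inhibition above the mean inhibition of all tested compounds plus 3 SD, set per campaign, cut at about 52% in these data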;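 further: 0% = DMSO treated cells and 100% = cells given Gossypol at 36 µM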
LRH-1 inv ag = inverse agonists of human LRH-1 (NR5A2); O00482; HEK293T StAR-luciferase reporter, LRH-1 transfected, 24 h; inhibition, % at 3.6 µM; 360,000 tested, 0.13% active;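 active means inhibition above the mean inhibition of all tested compounds plus 3 SD, cut at about 73% in these data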;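 further: 0% = DMSO wells and 100% = reporter-only cells lacking LRH-1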
NCOA3 inh = human NCOA3 inhibition. Q9Y6Q9. HEK293 GAL4-SRC3 luciferase reporter, luminescence. inhibition, % at 3.6 µM. 360,000 tested, 0.17% active. AID 588352;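 active means inhibition above a per-campaign cutoff, the mean of all compounds plus 3 SD, cut at about 60% in these data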;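 further: 0% = DMSO-treated cells and 100% = gossypol-treated cells at 36 µM; higher means less SRC3-driven luciferase light from the GAL4 reporter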
Active calls of the source: *; i = inactive; . = no result given. Only some compounds are listed: those with a hit (about 1.1% of all), similar ones and a draw of the others.

SMILES	Gli-Sufu block	Shn3 inh set2	SRC1 inh	SRC2 inh	LRH-1 inv ag	NCOA3 inh
Cn1nc(C(C)(C)C)cc1C(=O)N1CCCCC1c1cc(C(=O)Nc2ccc(F)c(Cl)c2)no1 (stereo unspecified)	.	86*	14	-25	15	27
C=CC(=O)N1C/C(=C/c2ccc(Cl)cc2)C(=O)/C(=C\c2ccc(Cl)cc2)C1	-5	97*	i	60*	49	-159
CC1(C)CC(=O)C2=C(C1)OC(c1ccncc1)C(C#N)=C2N (stereo unspecified)	8	20	-46	2	14	14
O=C1/C(=C/c2cccnc2)CC/C1=C\c1cccnc1	8	-16	-36	9	11	8
CCN1CCN(Cc2ccc(NC(=O)c3ccc(C)c(/C=C/c4cnc(Nc5cc(N6CCNCC6)nc(C)n5)cn4)c3)cc2C(F)(F)F)CC1	31	96*	11	.	5	-26
COC(=O)CC[C@H](/C=C/C(=O)OC(C)(C)C)Sc1ccc(C(C)(C)C)cc1	.	.	.	-7	.	.
Nc1ccc2oc(-c3cccc4ccccc34)nc2c1	3	30	3	55*	-13	-18
C=CCN(CC#CC1=CCCCC1)Cc1ccc(OC)cc1OC	.	.	.	-7	.	.
CSc1ccccc1NC(=O)COc1ccc(Cl)cc1Cl	40	-15	-27	-26	-18	-24
CCOC(=O)c1ccc(-n2c(C)ccc2C)cc1	31	-7	12	-20	2	18
O=C(N[C@@H]1C/C=C\C[C@H](CC(=O)N(CCO)Cc2ccccc2)C(=O)N[C@@H](Cc2ccccc2)COC1=O)OCC1c2ccccc2-c2ccccc21	40	32	-15	-13	-27	0
Oc1c(CN2CCOCC2)cc(COCc2ccccc2)c2cccnc12	61*	90*	-43	33	1	23
CCn1c2c(c(=N)c3c1CCC3)CCC2	-8	14	8	32	-10	9
O=C1S/C(=C\c2ccc(N3CCOCC3)o2)C(=O)N1Cc1c(F)cccc1Cl	-3	96*	3	1	3	-11
CCC(C)[C@@H](NC(=O)OC(C)(C)C)c1nnc(S(=O)(=O)Cc2cccc(C)c2)o1 (stereo partly specified)	-1	98*	0	-18	-17	1
Cc1nn(-c2nc3ccccc3[nH]2)c(=O)c2ccccc12	79*	93*	74*	85*	73*	80*
COc1ccc(CNC(=O)c2nc(S(=O)(=O)Cc3ccccc3)ncc2Cl)cc1	6	92*	-67	5	-14	-39
CCOC(=O)c1sc(NC(=O)c2cc(-c3ccc(C)cc3)nc3ccccc23)c(C#N)c1C	41	13	5	8	2	-5
COc1ccc(N2C(=O)C3CC(C)=C(C)CC3C2=O)c(OC)c1 (stereo unspecified)	4	24	12	-18	-20	3
C=CCN(Cc1ccc2c(c1)OCO2)C(C#CC1CC1)C(C)C (stereo unspecified)	.	.	.	10	.	.
COc1cccc(-c2nnc3n2N=C(C(C)(C)C)CS3)c1	-10	-3	67*	73*	46	66*
C[C@H](O)[C@@H]1CN2CCc3ccc(-c4ccc5c(c4)OCO5)cc3[C@@H]2C[C@@H]1N(C)C(=O)Nc1ccccc1	.	.	.	8	.	.
Cc1ccc(C(=O)Nc2sc(C)c(-c3ccccc3)c2C(N)=O)cc1[N+](=O)[O-]	66*	39	51	49	43	60
CN1CCc2c(c3ccccc3n2Cc2ccccc2)C1	-3	-20	-14	-2	5	7
Oc1ccc(N=Nc2ccccc2)o1	3	94*	-42	9	-7	13
SMILES	Gli-Sufu block	Shn3 inh set2	SRC1 inh	SRC2 inh	LRH-1 inv ag	NCOA3 inh
Cc1ccc(-n2c(SCC(=O)Nc3ccc(OCc4ccccc4)cc3)nnc2-c2cnccn2)cc1	.	.	.	3	.	.
COc1ccc(C(C(=O)NC2CCCC2)n2c(CSCCOc3ccccc3)nc3ccccc32)cc1 (stereo unspecified)	.	.	.	79*	21	.
C=C1C(=O)c2sccc2C(c2ccc(OC)c(OC)c2)C1COC(C)=O (stereo unspecified)	44	99*	59	84*	71	47
CCOC(=O)c1ccc(N2C(=O)C=CC2=O)cc1	13	88*	-12	.	-22	-3
COP(=O)(O)C[C@@H]1CCc2cc(C)cc([C@H](CC(C)C)NC(=O)OCc3ccccc3)c2O1	.	.	.	-1	.	.
COc1cc2ccnc(Cc3cccc(OC)c3OC)c2cc1OC	49	86*	1	6	23	9
Clc1ccc(-n2c(SCc3cccc4ccccc34)nnc2-c2cccnc2)cc1	.	.	.	11	.	.
COc1cccc(/C=N/NC(=O)c2ccc3nc[nH]c3c2)c1O	-2	16	-22	2	-9	17
Oc1cccc(C(Nc2nccs2)c2ccc3cccnc3c2O)c1 (stereo unspecified)	23	91*	24	35	24	24
COc1ccc(N=C2S/C(=C\c3ccc(N4CCOCC4)o3)C(=O)N2CCc2c[nH]c3ccccc23)cc1	.	95*	-10	.	18	24
COCc1c(C(=O)Nc2cccc(S(=O)(=O)N3CCCCC3)c2)oc2ccccc12	7	86*	4	.	15	-11
CCCCCCCCOC(=O)C[N+](C)(C)C/C=C(/C)Cl	42	9	-9	19	-18	4
COc1ccc2ccccc2c1C=NNC(=O)c1cc(-c2ccc(C)cc2)n[nH]1	.	.	.	11	.	.
C#CCCCN([C@@H](CC(C)C)C(=O)OC)S(=O)(=O)c1ccc(F)cc1Br	.	.	.	4	.	.
FC(F)Sc1ccc(NC(=S)N2CCN(c3ccccn3)CC2)cc1	6	-34	-3	-1	3	13
COc1cccc(/C=C2\CC3(OC(=O)c4ccc(Cl)cc4)CCCN2C3)c1 (stereo unspecified)	.	.	.	0	.	.
CCn1c(Oc2ccccc2F)nc2c1c(=O)n(C)c(=O)n2C	-22	-6	68*	59*	26	60
Clc1ccc(-c2c[n+]3c(n2-c2ccccc2)SCC3)cc1	32	14	-12	12	-10	7
O=C(COC(=O)c1ccc(Sc2ncn[nH]2)c([N+](=O)[O-])c1)Nc1ccc(Cl)c(Cl)c1	.	.	.	-6	.	.
COC(=O)[C@]12C[C@H](CC(=O)N3CCN(C(=O)c4ccco4)CC3)C(=O)N(Cc3ccccc3)C1=C[C@H](COCc1ccccc1)O[C@@H]2C	.	.	.	-9	.	.
CC(Cc1cccs1)NC(=O)Nc1ccc(F)cc1 (stereo unspecified)	6	89*	-38	-23	-49	-58
Cc1nc2scc(C)n2c(=O)c1S(=O)(=O)Nc1ccc(N2CCOCC2)c(Cl)c1	71*	84	13	0	-16	1
Nc1nc(Cl)nc2c1ncn2C1CC(O)C(CO)O1 (stereo unspecified)	.	90*	2	-16	14	-12
